Tau fluor cs – counter-screen for tau fibril formation inhibitors; 280,000 tested, 0.93% active; tau K18 P301L Alexa594 fluorescence, heparin fibrillization; Potency, µM (highest dose often 57.7 µM); AID 1463; further: nearly all actives have a fitted effect of over 55% in size
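Human K18 P301L tau (15 uM unlabeled plus 0.24 uM Alexa 594-labeled, final) in 100 mM sodium acetate pH 7 was mixed with compound and 20 uM heparin and incubated 6 hr at 37 C.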
Tau fibril ThT – blocks human tau fibril formation measured by thioflavin T; P10636; AID 1460; Potency, µM (top dose mostly 57.4 µM), usual class: inhibitors; recombinant tau K18 P301L (four-repeat tau fragment), heparin-induced fibrillization, ThT fluorescence; 270,000 tested, 2.1% active; further: nearly all actives have a fitted effect of over 55% in size
Target sequence (P10636 561-689 P618L limits assumed): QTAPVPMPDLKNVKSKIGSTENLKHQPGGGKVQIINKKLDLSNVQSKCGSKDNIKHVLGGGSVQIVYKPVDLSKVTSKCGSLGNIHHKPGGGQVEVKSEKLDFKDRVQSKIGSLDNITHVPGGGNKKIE
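Recombinant human tau K18 fragment […] carrying P301L, 15 uM unlabeled plus 0.24 uM Alexa 594-labeled, was fibrillized with 20 uM heparin in 100 mM sodium acetate pH 7 for 6 hr at 37 C; 30 uM ThT fluorescence read after 1 hr.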
TR SRC2 fluor cs – counter-screen for TRb-SRC2 inhibitors: fluorescence interference; TRb/SRC2 Texas Red total fluorescence interference; Potency, µM (titrated, usually from 106 µM); 280,000 tested, 0.29% active; active means well fitted curve in either direction with a large enough effect; inconclusive means small, poorly fitted or top-dose-only effect
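Human TRβ ligand-binding domain (0.6 uM) and Texas Red SRC2 peptide (20 nM) in Tris buffer with 1 uM T3 and 5% DMSO were incubated with pinned compound for 5 hr at ambient temperature. Total fluorescence was computed as S + 2P (555/632 nm).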
KDM4E inh – blocks human JMJD2E demethylase activity; B2RXH2; JMJD2E catalytic domain, FDH-coupled NADH fluorescence (FDH is formaldehyde dehydrogenase); Potency, µM (highest dose often 57.1 µM), usual class: inhibitors; 230,000 tested, 1.6% active; AID 2147; active means well fitted inhibition curve with a large enough effect, not every such curve was filed as active; inconclusive means small, poorly fitted or top-dose-only effect, or another doubt; inactive means no such curve, though single readings can be large or run the other way; further: nearly all actives have a fitted effect of over 50% in size
TRb SRC2 PPI – inhibitors of human thyroid hormone receptor beta-SRC2 interaction. TRbeta-SRC2 peptide binding, fluorescence polarization; receptor liganded with 1 µM T3. Potency, µM (highest dose often 106 µM), hits mostly inhibitors. 280,000 tested, 0.065% active. AID 1469; further: nearly all actives have a fitted effect of over 50% in size
Target sequence (P10828 whole entry, looked up): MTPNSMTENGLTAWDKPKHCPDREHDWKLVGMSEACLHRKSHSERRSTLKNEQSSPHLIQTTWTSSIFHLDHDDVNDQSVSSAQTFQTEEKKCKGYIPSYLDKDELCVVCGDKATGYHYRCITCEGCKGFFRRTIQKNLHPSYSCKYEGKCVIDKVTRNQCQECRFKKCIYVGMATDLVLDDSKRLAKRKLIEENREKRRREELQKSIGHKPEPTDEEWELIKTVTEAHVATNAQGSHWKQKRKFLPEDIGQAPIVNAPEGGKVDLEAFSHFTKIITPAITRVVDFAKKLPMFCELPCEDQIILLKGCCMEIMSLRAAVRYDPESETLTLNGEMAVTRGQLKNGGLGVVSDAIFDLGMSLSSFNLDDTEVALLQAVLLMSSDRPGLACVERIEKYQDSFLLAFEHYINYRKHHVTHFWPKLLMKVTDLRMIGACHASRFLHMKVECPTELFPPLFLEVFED
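TRb LBD 0.6 uM + Texas Red SRC2 peptide 20 nM, 1 uM T3, Tris buffer w/ 5% DMSO; compound pinned, 5 h RT; FP read ex 555/em 632; normalized to unbound and bound controls.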
Tau FP inhib – tau fibrillization inhibition (FP) | P10636 | K18 P301L tau heparin fibrillization, Alexa594 FP, 6 h | Potency, µM (doses to about 57.7 µM), most hits filed as inhibitors | 280,000 tested, 0.39% active | AID 1468; further: nearly all actives have a fitted effect of over 55% in size
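Recombinant K18 P301L […], labeled with Alexa 594 at 0.24 uM over 15 uM unlabeled; heparin inducer 20 uM final; 37 C, 6 hr; FP endpoint.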
Of the large screens only hits and unclear results are named; the others gave an inactive call; [ ] = another dose, or the depositor's remark. Sampled rows, rich in hits. Any-hit rate of the full collection: about 3.5%. Unless noted, the call rests on the fitted dose curve; in most records, active means well fitted curve in the direction sought with a large enough effect; inconclusive means small, poorly fitted or top-dose-only effect, or another doubt; inactive means no such curve, though single readings can be large; an effect the other way counts as inactive or inconclusive.

COc1ccc(OC)c(CCNC(=O)Cn2sc3nc(C)cc(C)c3c2=O)c1	Tau fibril ThT 11.2µM, KDM4E inh 28.2µM, Tau FP inhib inconclusive
COc1ccc2c(c1OC)CN(C)CCc1cc3c(cc1C(O)C2)OCO3 (configuration not stated)	none
COc1cc(/C=N/NC(=O)CSc2ccccn2)ccc1O	none
COc1ccc(Cn2c(N)c(C#N)c3nc4ccccc4nc32)cc1	KDM4E inh inconclusive
CCOC(=O)c1nnc2c(-c3ccc(Cl)cc3)c(C)nn2c1C	Tau fibril ThT 7.9µM (no result: KDM4E inh)
Nc1cc(-c2cccc(F)c2)nn1S(=O)(=O)c1cccc2nsnc12	none
C=C(C)CNC(=S)Nc1nc2c(cc1C(=O)OCC)CCCC2	KDM4E inh inconclusive
Cc1nc2c(C(=O)O)cnn2c(C)c1Cc1ccccc1	none (no result: KDM4E inh)
Cc1cc(Nc2cccc(Cl)c2)nc2ccc(NC(=O)Cc3ccc(Cl)cc3)cc12	Tau fluor cs 3.55µM[quencher], Tau fibril ThT inconclusive, Tau FP inhib inconclusive (no result: KDM4E inh)
CCOC(=O)C1CCN(C(=O)c2ccc3c(c2)sc2nc(-c4ccc(OCC)cc4)cn23)CC1	none (no result: KDM4E inh)
CCN(C(=O)COC(=O)c1ccc(Cl)cc1N)C1CCCCC1	KDM4E inh inconclusive
N#Cc1ccc(N=c2ssnc2Cl)cc1	Tau fibril ThT 20µM, KDM4E inh inconclusive, Tau FP inhib inconclusive
O=C(NCc1ccccc1)c1cccc(F)c1F	none
CCOC(=O)c1nc2sc3c(c2c(=O)[nH]1)CCCC3	KDM4E inh inconclusive
Cc1nc2c(-c3ccc(F)cc3)c(C)nn2c(C)c1CCC(=O)Nc1ccccc1F	none
Cc1ccc(N(Cc2ccc(C(=O)NCC3CCCO3)cc2)S(C)(=O)=O)cc1C (configuration not stated)	none
CCOC(=O)Nc1sc(NS(=O)(=O)c2ccccc2)nc1C	none
COc1cc([N+](=O)[O-])cc(/C=N/NC(=O)CSc2ccccn2)c1O	KDM4E inh 20µM (no result: Tau fibril ThT)
CC/C(=N\NC(=O)CCC(=O)NCc1ccccc1)c1ccc(O)cc1	none
COc1ccc(/C=C/C(=O)c2ccc(C)c([N+](=O)[O-])c2)cc1O	none
COc1cccc(-c2nc(SCC(=O)NC3CCCC3)c(-c3ccccc3)[nH]2)c1	Tau fluor cs 25.1µM[quencher], Tau FP inhib inconclusive (no result: KDM4E inh)
COc1cc2[nH]c3c(Cl)ncnc3c2cc1OC	Tau fibril ThT inconclusive
Cc1ccc(-c2csc(NC(=O)c3cc([N+](=O)[O-])ccc3N3CCOCC3)n2)cc1	none
Oc1c(Br)cc(Br)cc1C=NCc1ccccc1	Tau fibril ThT inconclusive
Cc1ccc(O)c(C=Nc2cc(C)ccc2O)c1	Tau fibril ThT inconclusive, KDM4E inh 20µM
N#C/C(=N\Nc1cccc(Cl)c1)C(=O)c1ccccc1	Tau fluor cs inconclusive, Tau fibril ThT 10µM
O=[N+]([O-])c1cc(Cl)ccc1N1CCCC1	none
CCOc1ccc(NS(=O)(=O)c2ccc3nc(-c4ccccc4)[nH]c3c2)cc1	Tau fluor cs inconclusive, Tau FP inhib 20µM (no result: KDM4E inh)
CC1CC(Nc2cccc(O)c2)=CC(=O)O1 (configuration not stated)	none
COC(=O)c1ccc(C)c(NC(=O)Cc2coc3cc(OC)ccc23)c1	none
N#Cc1c(NC(=O)c2ccc(Br)o2)n(-c2ccccc2)c2nc3ccccc3nc12	Tau fibril ThT 25.1µM, KDM4E inh inconclusive, TRb SRC2 PPI inconclusive
NC(=O)c1ccc(-n2nnnc2SCC(=O)c2ccc(O)c(O)c2)cc1	TR SRC2 fluor cs 50.1µM[quencher], KDM4E inh 0.708µM, TRb SRC2 PPI inconclusive
CC(C)c1ccc(/C=N/N2CCN(c3ccccn3)CC2)cc1	Tau fluor cs inconclusive, Tau fibril ThT 12.6µM
CCOC(=O)/C(=C/C=C1\Sc2cc(C)c(C)cc2N1CC)C(C)=O	Tau fibril ThT 10µM
COc1ccc(C2CC(O)(c3ccccc3)Oc3cc(OC)ccc32)cc1 (configuration not stated)	Tau fluor cs inconclusive, KDM4E inh inconclusive
O=C(Nc1ccc([N+](=O)[O-])c(NC(=O)C2CCCO2)c1)C1CCCO1 (configuration not stated)	Tau fibril ThT inconclusive
CCSc1ncc(Cl)c(C(=O)Nc2nc3ccc(Cl)cc3s2)n1	none (no result: KDM4E inh)
CCc1cc(C(=O)N=Nc2c(O)[nH]c3c(Br)cc(Br)cc23)c2ccccc2n1	Tau fluor cs inconclusive, Tau fibril ThT 7.1µM
Cc1ccc(NC(=O)CN2C(=O)S/C(=C/c3ccc(O)c([N+](=O)[O-])c3)C2=O)cc1C	Tau fluor cs inconclusive, Tau fibril ThT 7.9µM, TR SRC2 fluor cs inconclusive, KDM4E inh inconclusive, Tau FP inhib inconclusive
CCOC(=O)c1nn(-c2cccc(C)c2)c2nnc(Cc3ccc(C)cc3)c(=O)n12	none
CC1CCCCN1CCNc1nc(=S)[nH]c2ccccc12 (configuration not stated)	none
CC(/C=C/c1ccc(N(C)C)cc1)=N/N=C1/NC(=O)CC(C(=O)Nc2ccc(Cl)cc2)S1 (configuration not stated)	Tau fluor cs 8.91µM[quencher], Tau fibril ThT 7.94µM
CC(C)CCNC(=O)[C@@H](c1ccccc1)N1Cc2ccccc2C1=O	TR SRC2 fluor cs inconclusive (no result: KDM4E inh)
CC(=O)Nc1cccc(-c2nnc(SCC(=O)c3cc([N+](=O)[O-])ccc3Cl)o2)c1	Tau fluor cs 20µM[quencher], Tau fibril ThT inconclusive, TR SRC2 fluor cs inconclusive (no result: KDM4E inh)
O=C(O[C@@H]1OC2COC(=O)c3cc(O)c(O)c(O)c3-c3c(cc(O)c(O)c3O)C(=O)O[C@@H]([C@H]1O)[C@@H]2O)c1cc(O)c(O)c(O)c1	Tau fluor cs 12.6µM[quencher], Tau fibril ThT 7.94µM, Tau FP inhib inconclusive
O=P(c1ccccc1)(c1ccccc1)c1nc(-c2ccc(Cl)cc2)oc1N1CCOCC1	Tau fibril ThT inconclusive, KDM4E inh 3.2µM
C=C(C)COc1ccc(-c2nc(N)nc(C)c2Oc2ccccc2OC)c(O)c1	Tau fluor cs inconclusive
NS(=O)(=O)c1cccc(NC(=O)Nc2ccc(Cl)cc2)c1	Tau fluor cs inconclusive, Tau fibril ThT inconclusive, Tau FP inhib inconclusive
C/C(=N\NC(=O)c1cc2ccccc2cc1O)c1ccc2c(c1)OCO2	Tau fluor cs inconclusive, Tau fibril ThT 7.08µM, TR SRC2 fluor cs 35.5µM[quencher]
COc1cccc(/C=N/NC(=O)c2c(-c3ccccc3)noc2C)c1O	KDM4E inh 31.6µM
CC(=O)Nc1ccc2c(c1)C(C)(C)C(C)N2C (configuration not stated)	Tau fluor cs 28.2µM[fluorescent], Tau fibril ThT inconclusive, TR SRC2 fluor cs 39.8µM[fluorescent], TRb SRC2 PPI inconclusive, Tau FP inhib inconclusive
CCCC(=O)N1CCC(O)(c2cccc(F)c2)CC1	none
Nc1nc(N)c(-c2ccccc2)s1	none (no result: Tau fluor cs, Tau fibril ThT, KDM4E inh, Tau FP inhib)

Compound activity as filed in PubChem.
